FLuc inh-1: inhibitors of firefly (Photinus pyralis) luciferase. 76,000 tested, 2.5% active. P08659. Potency, µM (titrated, usually from 115 µM), usual class: inhibitors. purified P. pyralis luciferase, luminescence, biochemical; also: nearly all actives have a fitted effect of over 65% in size
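Luminescence read by CCD imager after adding enzyme (10nM final) to wells holding compound, titrated in qHTS. Substrates 10uM each D-luciferin and ATP; buffer 50mM Tris acetate pH 7.5, 10mM Mg acetate, Tween-20, BSA.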
GPT2 inh: inhibitors of human GPT2 alanine aminotransferase. Q8TD30. Recombinant GPT2, coupled pyruvate oxidase/HRP Amplex Red fluorescence. Potency, µM (top dose mostly 57.7 µM), hits mostly inhibitors. 100,000 tested, 0.25% active; also: nearly all actives have a fitted effect of over 60% in size
Target sequence (Q8TD30 whole entry, looked up): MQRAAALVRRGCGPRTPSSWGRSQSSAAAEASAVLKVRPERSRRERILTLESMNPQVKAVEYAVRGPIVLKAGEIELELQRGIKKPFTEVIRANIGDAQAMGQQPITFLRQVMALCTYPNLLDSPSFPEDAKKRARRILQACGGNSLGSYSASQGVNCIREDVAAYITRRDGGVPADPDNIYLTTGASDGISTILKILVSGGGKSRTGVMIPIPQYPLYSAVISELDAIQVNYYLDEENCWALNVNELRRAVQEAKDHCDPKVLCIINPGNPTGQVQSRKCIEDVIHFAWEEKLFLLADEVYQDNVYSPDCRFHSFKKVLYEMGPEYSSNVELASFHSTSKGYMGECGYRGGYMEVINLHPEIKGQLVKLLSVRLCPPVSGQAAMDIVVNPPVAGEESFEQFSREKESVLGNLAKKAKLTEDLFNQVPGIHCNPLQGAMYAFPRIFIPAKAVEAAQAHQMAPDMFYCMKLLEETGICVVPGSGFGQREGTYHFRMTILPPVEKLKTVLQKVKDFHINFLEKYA
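Fluorescence of coupled pyruvate oxidase/HRP/Amplex Red system (50uM Amplex, 30 min, dark) reports pyruvate formed by GPT2. Enzyme reaction: 10ng/uL GPT2, 2mM L-alanine, 250uM a-KG, 30 min room temperature, pH 7.5; 50uM AOA control.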
3T3 cytotox: NIH 3T3 cell cytotoxicity; NIH 3T3 viability, CellTiter-Glo ATP luminescence, 48-72 h; Potency, µM (top dose mostly 96.7 µM), hits mostly inhibitors; 94,000 tested, 4.3% active; AID 1345082; also: nearly all actives have a fitted effect of over 55% in size
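Cytotoxicity was measured by CellTiter-Glo ATP luminescence after 48 or 72 h compound exposure at 37 °C. Mouse NIH 3T3 fibroblasts were seeded at 400 cells/well and dosed by 23 nL pin transfer.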
hNpr1 antagonist: blocks ANP-stimulated signaling of human Npr1 receptor; AID 1347048; Potency, µM (top dose mostly 46.3 µM), actives largely listed as inhibitors; 76,000 tested, 1.6% active; P16066; HEK293 hNpr1 GloSensor cGMP, ANP-stimulated luminescence; calls by dose curve; also: nearly all actives have a fitted effect of over 60% in size
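Compound pre-incubated 30 min at room temperature on GloSensor-loaded HEK293 cells stably carrying hNpr1 and the pGS-40F cGMP biosensor. Stimulation uses hNppA at 0.1 nM final; luminescence is taken at baseline and 20 min post-agonist.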
HEK cytotox: cytotoxic compounds in HEK 293 cells | AID 1345083 | 94,000 tested, 6.6% active | Potency, µM (series often up to 115 µM), most hits filed as inhibitors | HEK 293 viability, ATP luminescence (CellTiter-Glo), 48-72 h; also: nearly all actives have a fitted effect of over 60% in size
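Viability of HEK 293 cells, plated at 250 cells/well, was judged by cellular ATP after compound treatment for 48 or 72 hr. Luminescence was imaged 10 min after CellTiter-Glo addition at room temperature.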
FLuc SDR -ATP: firefly luciferase binding stabilization, ATP absent. shares compounds with FLuc inh-1. Purified FLuc-C-HiBiT, Nano-Glo HiBiT luminescence, no ATP. Potency, µM (series often up to 32.7 µM), hits mostly activators. 1,300 tested, 7.8% active; also: nearly all actives have a fitted effect of over 55% in size
FLuc SDR ATP: firefly luciferase binding stabilization, ATP added | shares compounds with FLuc inh-1 | purified FLuc-C-HiBiT + ATP, HiBiT complementation luminescence | 1,300 tested, 8.7% active | AID 1963319 | Potency, µM (highest dose often 32.7 µM), usual class: activators;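 also: signal reports ligand binding via conformational change of the enzyme rather than luciferase catalysis; nearly all actives have a fitted effect of over 55% in size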
FLuc inh-2: firefly luciferase enzyme inhibition. shares compounds with FLuc inh-1. purified FLuc-C-HiBiT enzyme, luciferin luminescence. Potency, µM (highest dose often 32.7 µM), most hits filed as inhibitors. 1,300 tested, 42% active. AID 1963320; also: nearly all actives have a fitted effect of over 70% in size
Each line names hits and unclear results; the compound was inactive in the other large screens (follow-up assays come after a bar, where shown). A selection: hits, their analogues and other compounds. The true share with any hit is near 10%. Unless noted, calls follow the shape of the dose curve; as a rule, active = well fitted curve in the direction sought with a large enough effect; inconclusive = small, poorly fitted or top-dose-only effect, or another doubt; inactive = no such curve, though single readings can be large; an effect the other way counts as inactive or inconclusive.

CN1CC(=O)N(C2CCNC2)Cc2c1ncnc2N1CCC(N2CCCC2)CC1 (stereo unspecified)	none (no result: FLuc inh-1, hNpr1 antagonist)
COc1ccc(-c2nc3ccccc3s2)cc1NC(=O)c1cc(OC)c(OC)c(OC)c1	none (no result: FLuc inh-1, GPT2 inh, 3T3 cytotox, hNpr1 antagonist, HEK cytotox) | FLuc SDR -ATP inactive | FLuc SDR ATP inactive | FLuc inh-2 inconclusive
O=C1NCCCc2[nH]c(-c3cc(-c4cccc(F)c4)no3)nc21	FLuc inh-1 2.8µM | FLuc SDR -ATP inconclusive | FLuc SDR ATP inconclusive | FLuc inh-2 7µM
CCN1C(=O)CCc2cc(NC(=O)c3ccc(OC(F)(F)F)cc3)ccc21	FLuc inh-1 14µM, 3T3 cytotox 45µM, HEK cytotox 50µM | FLuc SDR -ATP inactive | FLuc SDR ATP inactive | FLuc inh-2 inconclusive
O=C(O)C[C@@H]1CCN(C(=O)COc2ccccc2)C[C@@H]1CCN1CCC(n2c(=O)[nH]c3ccccc32)CC1	none
CNC(=O)c1cccc(-c2cnc(Nc3ccccc3)c3c2CCO3)c1	FLuc inh-1 8.9µM, 3T3 cytotox 35µM, HEK cytotox 89µM | FLuc SDR -ATP inactive | FLuc SDR ATP inactive | FLuc inh-2 inconclusive
CCOc1ccc(C(=O)N2CCC(n3cc(-c4nc(-c5ccccc5)no4)nn3)CC2)cc1	FLuc inh-1 inconclusive, HEK cytotox inconclusive
COc1ccc(NC(=O)Nc2cccc(-c3ccc(N4CCOCC4)nn3)c2)cc1	FLuc inh-1 1.1µM, hNpr1 antagonist 10µM, HEK cytotox inconclusive | FLuc SDR -ATP inconclusive | FLuc SDR ATP inconclusive | FLuc inh-2 1.8µM
COc1ccc(-c2nc3ccccc3s2)cc1NC(=O)c1cccc(F)c1	none (no result: FLuc inh-1, GPT2 inh, 3T3 cytotox, hNpr1 antagonist, HEK cytotox) | FLuc SDR -ATP inactive | FLuc SDR ATP inactive | FLuc inh-2 inactive
O=C(Nc1ncc(-c2ccccc2)c2c1OCC2)c1ccccc1	FLuc inh-1 5.6µM, 3T3 cytotox inconclusive, HEK cytotox inconclusive | FLuc SDR -ATP inactive | FLuc SDR ATP inactive | FLuc inh-2 inconclusive
Cc1ccc(C)c(NC(=O)N2c3ccccc3CC2c2nc(C3CC3)no2)c1 (stereo unspecified)	3T3 cytotox inconclusive
CC1(C)N=C(c2ccccc2)C(=O)N1CC(=O)NC1CCCCC1	none
O=C(Nc1cccc(-c2nc3ccccc3s2)c1)N1CCC(O)C1 (stereo unspecified)	none (no result: FLuc inh-1, GPT2 inh, 3T3 cytotox, hNpr1 antagonist, HEK cytotox) | FLuc SDR -ATP inconclusive | FLuc SDR ATP inconclusive | FLuc inh-2 8.8µM
COc1ccc(NC(=O)Nc2cccc(-c3ccc(N4CCOCC4)nn3)c2)cc1F	FLuc inh-1 0.4µM, hNpr1 antagonist 10µM, HEK cytotox inconclusive | FLuc SDR -ATP inconclusive | FLuc SDR ATP inconclusive | FLuc inh-2 0.88µM
CC(C)CCN1CCC(C2CCN(C(=O)c3ccncc3)CC2)C1 (stereo unspecified)	none
CC(C)NC(=O)O[C@@H]1CC[C@]2(C)C(CC[C@@H](O)[C@H]2CC(=O)NCc2ccc(F)cc2)[C@]1(C)CO (stereo partly specified)	none
OCC1(CC2CC2)CCCN(c2nc(-c3ccccc3)no2)C1 (stereo unspecified)	FLuc inh-1 14µM, 3T3 cytotox inconclusive, HEK cytotox inconclusive | FLuc SDR -ATP inactive | FLuc SDR ATP inactive | FLuc inh-2 inactive
CCCCOc1ccc(C(=O)Nc2ccc(-c3nc4ccccc4s3)cc2C)cc1	none (no result: FLuc inh-1, GPT2 inh, 3T3 cytotox, hNpr1 antagonist, HEK cytotox) | FLuc SDR -ATP inactive | FLuc SDR ATP inactive | FLuc inh-2 inactive
Cc1cn2nc(C(=O)Nc3ccc(F)c(F)c3)cc2c(N(C)Cc2ccccc2)n1	3T3 cytotox inconclusive, HEK cytotox inconclusive
COCCNc1ncc(-c2cccc(NC(C)=O)c2)c2c1OCC2	FLuc inh-1 6.3µM, 3T3 cytotox inconclusive, hNpr1 antagonist inconclusive, HEK cytotox inconclusive | FLuc SDR -ATP inactive | FLuc SDR ATP inconclusive | FLuc inh-2 inconclusive
Cc1c(C(=O)Nc2cccc(-c3nc4ccccc4s3)c2)oc2ccc(F)cc12	none (no result: FLuc inh-1, GPT2 inh, 3T3 cytotox, hNpr1 antagonist, HEK cytotox) | FLuc SDR -ATP inactive | FLuc SDR ATP inactive | FLuc inh-2 inactive

Assay outcomes (PubChem)
